B1: unnamed (peptide)
chain: MARRRLPDRPPNGIG
B2: unnamed (peptide)
chain: STKKPRPPVKSKPKH

Target: AgAbp1
Test: SPOT peptide array binding signal intensity (averaged, normalized) (arbitrary units (background-subtracted, floor 0; scale differs between SH3 domains)); higher = stronger binding of the SH3 domain to the peptide
In short: (§1)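 GST-SH3 fusions from four yeast species, purified on glutathione Sepharose, were incubated at 10 μg/ml overnight at 4°C on membranes of synthetic 15-mer peptides in which cysteines were replaced with serines. Binding signal is the normalized, background-subtracted spot intensity averaged over replicates, in domain-specific arbitrary units.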

| Binder | SPOT peptide array binding signal intensity |
| --- | --- |
| B1 | 546 |

Target: AgBbc1
Test: as above
In short: as §1

| Binder | SPOT peptide array binding signal intensity |
| --- | --- |
| B1 | 428 |

Target: AgBem1-D1
Test: as above
In short: as §1

| Binder | SPOT peptide array binding signal intensity |
| --- | --- |
| B1 | 143 |

Target: AgBzz1-D1
Test: as above
In short: as §1

| Binder | SPOT peptide array binding signal intensity |
| --- | --- |
| B1 | 55 |

Target: AgBzz1-D2
Test: as above
In short: as §1

| Binder | SPOT peptide array binding signal intensity |
| --- | --- |
| B1 | 95 |

Target: AgCyk3
Test: as above
In short: as §1

| Binder | SPOT peptide array binding signal intensity |
| --- | --- |
| B1 | 16 |

Target: AgFus1
Test: as above
In short: as §1

| Binder | SPOT peptide array binding signal intensity |
| --- | --- |
| B1 | 148 |

Target: AgHof1
Test: as above
In short: as §1

| Binder | SPOT peptide array binding signal intensity |
| --- | --- |
| B1 | 112 |

Target: AgHse1
Test: as above
In short: as §1

| Binder | SPOT peptide array binding signal intensity |
| --- | --- |
| B1 | 216 |

Target: AgLsb1
Test: as above
In short: as §1

| Binder | SPOT peptide array binding signal intensity |
| --- | --- |
| B1 | 158 |

Target: AgLsb4
Test: as above
In short: as §1

| Binder | SPOT peptide array binding signal intensity |
| --- | --- |
| B1 | 2490 |

Target: AgMyo5
Test: as above
In short: as §1

| Binder | SPOT peptide array binding signal intensity |
| --- | --- |
| B1 | ≤ 0 |

Target: AgNbp2
Test: as above
In short: as §1

| Binder | SPOT peptide array binding signal intensity |
| --- | --- |
| B1 | 410 |

Target: AgRvs167
Test: as above
In short: as §1

| Binder | SPOT peptide array binding signal intensity |
| --- | --- |
| B1 | 487 |

Target: AgSho1
Test: as above
In short: as §1

| Binder | SPOT peptide array binding signal intensity |
| --- | --- |
| B1 | 636 |

Target: AgSla1-D1-D2
Test: as above
In short: as §1

| Binder | SPOT peptide array binding signal intensity |
| --- | --- |
| B1 | 179 |

Target: AgSla1-D3
Test: as above
In short: as §1

| Binder | SPOT peptide array binding signal intensity |
| --- | --- |
| B1 | 16.5 |

Target: CaAbp1-D1
Test: as above
In short: as §1

| Binder | SPOT peptide array binding signal intensity |
| --- | --- |
| B1 | 1170 |

Target: CaAbp1-D2
Test: as above
In short: as §1

| Binder | SPOT peptide array binding signal intensity |
| --- | --- |
| B1 | 788 |

Target: CaBbc1
Test: as above
In short: as §1

| Binder | SPOT peptide array binding signal intensity |
| --- | --- |
| B1 | 1100 |

Target: CaBem1-D1
Test: as above
In short: as §1

| Binder | SPOT peptide array binding signal intensity |
| --- | --- |
| B1 | 184 |

Target: CaBzz1-D1
Test: as above
In short: as §1

| Binder | SPOT peptide array binding signal intensity |
| --- | --- |
| B1 | 308 |

Target: CaBzz1-D2
Test: as above
In short: as §1

| Binder | SPOT peptide array binding signal intensity |
| --- | --- |
| B1 | 102 |

Target: CaCyk3
Test: as above
In short: as §1

| Binder | SPOT peptide array binding signal intensity |
| --- | --- |
| B1 | 290 |

Target: CaFus1
Test: as above
In short: as §1

| Binder | SPOT peptide array binding signal intensity |
| --- | --- |
| B1 | 280 |

Target: CaHof1
Test: as above
In short: as §1

| Binder | SPOT peptide array binding signal intensity |
| --- | --- |
| B1 | 5.25 |

Target: CaHse1
Test: as above
In short: as §1

| Binder | SPOT peptide array binding signal intensity |
| --- | --- |
| B1 | 89 |

Target: CaLsb1
Test: as above
In short: as §1

| Binder | SPOT peptide array binding signal intensity |
| --- | --- |
| B1 | 6.75 |

Target: CaLsb4
Test: as above
In short: as §1

| Binder | SPOT peptide array binding signal intensity |
| --- | --- |
| B1 | 2570 |

Target: CaMyo5
Test: as above
In short: as §1

| Binder | SPOT peptide array binding signal intensity |
| --- | --- |
| B1 | 22.5 |

Target: CaNbp2
Test: as above
In short: as §1

| Binder | SPOT peptide array binding signal intensity |
| --- | --- |
| B1 | 1660 |

Target: CaRvs167
Test: as above
In short: as §1

| Binder | SPOT peptide array binding signal intensity |
| --- | --- |
| B1 | 923 |

Target: CaRvs167-3
Test: as above
In short: as §1

| Binder | SPOT peptide array binding signal intensity |
| --- | --- |
| B1 | 25.5 |

Target: CaSho1
Test: as above
In short: as §1

| Binder | SPOT peptide array binding signal intensity |
| --- | --- |
| B1 | 794 |

Target: CaSla1-D1-D2
Test: as above
In short: as §1

| Binder | SPOT peptide array binding signal intensity |
| --- | --- |
| B1 | 1100 |

Target: CaSla1-D3
Test: as above
In short: as §1

| Binder | SPOT peptide array binding signal intensity |
| --- | --- |
| B1 | 138 |

Target: ScAbp1
Test: as above
In short: as §1

| Binder | SPOT peptide array binding signal intensity |
| --- | --- |
| B1 | 135 |

Target: ScBbc1
Test: as above
In short: as §1

| Binder | SPOT peptide array binding signal intensity |
| --- | --- |
| B1 | 126 |

Target: ScBem1-D1
Test: as above
In short: as §1

| Binder | SPOT peptide array binding signal intensity |
| --- | --- |
| B1 | 7 |

Target: ScBzz1-D1
Test: as above
In short: as §1

| Binder | SPOT peptide array binding signal intensity |
| --- | --- |
| B1 | 29 |

Target: ScBzz1-D2
Test: as above
In short: as §1

| Binder | SPOT peptide array binding signal intensity |
| --- | --- |
| B1 | 33 |

Target: ScCyk3
Test: as above
In short: as §1

| Binder | SPOT peptide array binding signal intensity |
| --- | --- |
| B1 | 22.5 |

Target: ScFus1
Test: as above
In short: as §1

| Binder | SPOT peptide array binding signal intensity |
| --- | --- |
| B1 | 61 |

Target: ScHof1
Test: as above
In short: as §1

| Binder | SPOT peptide array binding signal intensity |
| --- | --- |
| B1 | 53.2 |

Target: ScHse1
Test: as above
In short: as §1

| Binder | SPOT peptide array binding signal intensity |
| --- | --- |
| B1 | 241 |

Target: ScLsb1
Test: as above
In short: as §1

| Binder | SPOT peptide array binding signal intensity |
| --- | --- |
| B1 | 434 |

Target: ScLsb2
Test: as above
In short: as §1

| Binder | SPOT peptide array binding signal intensity |
| --- | --- |
| B1 | 176 |

Target: ScLsb3
Test: as above
In short: as §1

| Binder | SPOT peptide array binding signal intensity |
| --- | --- |
| B1 | 3700 |

Target: ScLsb4
Test: as above
In short: as §1

| Binder | SPOT peptide array binding signal intensity |
| --- | --- |
| B1 | 1540 |

Target: ScMyo3
Test: as above
In short: as §1

| Binder | SPOT peptide array binding signal intensity |
| --- | --- |
| B1 | 7 |

Target: ScMyo5
Test: as above
In short: as §1

| Binder | SPOT peptide array binding signal intensity |
| --- | --- |
| B1 | ≤ 0 |

Target: ScNbp2
Test: as above
In short: as §1

| Binder | SPOT peptide array binding signal intensity |
| --- | --- |
| B1 | 523 |

Target: ScPex13
Test: as above
In short: as §1

| Binder | SPOT peptide array binding signal intensity |
| --- | --- |
| B1 | 438 |

Target: ScRvs167
Test: as above
In short: as §1

| Binder | SPOT peptide array binding signal intensity |
| --- | --- |
| B1 | 2820 |

Target: ScSho1
Test: as above
In short: as §1

| Binder | SPOT peptide array binding signal intensity |
| --- | --- |
| B1 | 1560 |

Target: ScSla1-D1-D2
Test: as above
In short: as §1

| Binder | SPOT peptide array binding signal intensity |
| --- | --- |
| B1 | 1290 |

Target: ScSla1-D3
Test: as above
In short: as §1

| Binder | SPOT peptide array binding signal intensity |
| --- | --- |
| B1 | 100 |

Target: SpAbp1-D1
Test: as above
In short: as §1

| Binder | SPOT peptide array binding signal intensity |
| --- | --- |
| B1 | 1340 |

Target: SpBbc1
Test: as above
In short: as §1

| Binder | SPOT peptide array binding signal intensity |
| --- | --- |
| B1 | 43.8 |

Target: SpBzz1-D1
Test: as above
In short: as §1

| Binder | SPOT peptide array binding signal intensity |
| --- | --- |
| B1 | 450 |

Target: SpBzz1-D2
Test: as above
In short: as §1

| Binder | SPOT peptide array binding signal intensity |
| --- | --- |
| B1 | 9 |
| B2 | 2 |

Target: SpCyk3
Test: as above
In short: as §1

| Binder | SPOT peptide array binding signal intensity |
| --- | --- |
| B1 | 221 |
| B2 | ≤ 0 |

Target: SpHof1
Test: as above
In short: as §1

| Binder | SPOT peptide array binding signal intensity |
| --- | --- |
| B1 | 1210 |
| B2 | 11.8 |

Target: SpHof1-2
Test: as above
In short: as §1

| Binder | SPOT peptide array binding signal intensity |
| --- | --- |
| B1 | 1530 |
| B2 | 3.5 |

Target: SpHof1-3
Test: as above
In short: as §1

| Binder | SPOT peptide array binding signal intensity |
| --- | --- |
| B1 | 3040 |
| B2 | 274 |

Target: SpHse1
Test: as above
In short: as §1

| Binder | SPOT peptide array binding signal intensity |
| --- | --- |
| B1 | 104 |
| B2 | 44.5 |

Target: SpLsb1
Test: as above
In short: as §1

| Binder | SPOT peptide array binding signal intensity |
| --- | --- |
| B1 | 178 |
| B2 | 383 |

Target: SpLsb4
Test: as above
In short: as §1

| Binder | SPOT peptide array binding signal intensity |
| --- | --- |
| B1 | 5420 |
| B2 | 30 |

Target: SpMyo1
Test: as above
In short: as §1

| Binder | SPOT peptide array binding signal intensity |
| --- | --- |
| B1 | 52.8 |
| B2 | ≤ 0 |

Target: SpNbp2
Test: as above
In short: as §1

| Binder | SPOT peptide array binding signal intensity |
| --- | --- |
| B1 | 144 |
| B2 | ≤ 0 |

Target: SpPex13
Test: as above
In short: as §1

| Binder | SPOT peptide array binding signal intensity |
| --- | --- |
| B1 | 123 |
| B2 | ≤ 0 |

Target: SpRvs167
Test: as above
In short: as §1

| Binder | SPOT peptide array binding signal intensity |
| --- | --- |
| B1 | 1670 |
| B2 | ≤ 0 |

Target: SpSla1-D1-D2
Test: as above
In short: as §1

| Binder | SPOT peptide array binding signal intensity |
| --- | --- |
| B1 | 393 |
| B2 | 8 |

Target: SpSla1-D3
Test: as above
In short: as §1

| Binder | SPOT peptide array binding signal intensity |
| --- | --- |
| B1 | 23 |
| B2 | ≤ 0 |
